Data as given in the supplement of paper PMC12024424.
Where a name gives a salt, the structure may show the parent alone.

These compounds were tested on Staphylococcus aureus Sa2 (MRSA, cystic fibrosis isolate) (assay: growth reduction vs untreated control (viable cell count); higher = stronger antibacterial activity; extreme values may be limits of the assay). Settings: 0.1 mM; 24 h.
Method: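 Single-dose screen of the MedChem Express Drug Repurposing Library (0.1 mM, 1% DMSO) against planktonic MRSA S. aureus Sa2 (CF isolate) in TSB in 96-well plates, 37 °C aerobic, 24 h. Assays were run in triplicate and repeated twice.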
Compound `Cc1cc2c(C(C)C)c(O)c(O)c(C=O)c2c(O)c1-c1c(C)cc2c(C(C)C)c(O)c(O)c(C=O)c2c1O` [Gossypol (acetic acid)] has a growth reduction of 100%.
`c1ccc2c(c1)Sc1ccccc1N2CC1CN2CCC1CC2` (stereo not drawn) [Mequitazine] showed a growth reduction of 96%.
`C[S+]([O-])CCCCN=C=S` (stereo not drawn) [Sulforaphane] showed a growth reduction of 100%.
Work on `COc1cccc2c1cc([N+](=O)[O-])c1c(C(=O)O)cc3c(c12)OCO3` [Aristolochic acid A] yielded a growth reduction of 100%.
`O=c1[nH]c2ccccc2n1C1CCN(CCCC(c2ccc(F)cc2)c2ccc(F)cc2)CC1` [Pimozide] showed a growth reduction of 98%.
In the case of `O=C(CNC(=O)c1ccc(C2=NOC(c3cc(Cl)cc(C(F)(F)F)c3)(C(F)(F)F)C2)c2ccccc12)NCC(F)(F)F` (stereo not drawn) [Afoxolaner], the growth reduction is reported as 98%.
Work on `O=c1c2ccccc2[se]n1-c1ccccc1` [Ebselen] yielded a growth reduction of 100%.
`CC[C@H](C)C1O[C@]2(C=C[C@@H]1C)C[C@@H]1C[C@@H](C/C=C(\C)[C@@H](O[C@H]3C[C@H](OC)[C@@H](O[C@H]4C[C@H](OC)[C@H](NC)[C@H](C)O4)[C@H](C)O3)[C@@H](C)/C=C/C=C3\CO[C@@H]4[C@H](O)C(C)=C[C@@H](C(=O)O1)[C@]34O)O2` (stereo partly drawn) [Emamectin (Benzoate)] was tested, and the growth reduction was 100%.
`Fc1ccc(C(OCCN2CCN(CCCc3ccccc3)CC2)c2ccc(F)cc2)cc1` [Vanoxerine (dihydrochloride)] was tested, and the growth reduction was 99%.
For `Cc1cc2c(C(C)C)c(O)c(O)c(C=O)c2c(O)c1-c1c(C)cc2c(C(C)C)c(O)c(O)c(C=O)c2c1O` [Gossypol], the growth reduction was 100%.
With `O=C(O)c1nn(Cc2ccc(Cl)cc2Cl)c2ccccc12` [Lonidamine] the growth reduction was 90%.
`CCNC1=Nc2ccc(Cl)cc2C(C)(c2ccccc2)O1` (stereo not drawn) [Etifoxine] was tested, and the growth reduction was 100%.
In the case of `Cc1cc2c(C(C)C)c(O)c(O)c(C=O)c2c(O)c1-c1c(C)cc2c(C(C)C)c(O)c(O)c(C=O)c2c1O` [(R)-(-)-Gossypol acetic acid], the growth reduction is reported as 100%.
